{"source": "PubChem BioAssay AID624481", "about": "(The Scripps Research Institute Molecular Screening Center, 2012)", "note": "Calls of active or inactive are those of the source. No stated cut-off is given here; in the data, active means inhibition above about 50%; inactive means the rest."}
{"molecular_target": "Prolyl endopeptidase-like (Mus musculus) (UniProt Q8C167)", "sequence (Q8C167 whole entry, looked up)": "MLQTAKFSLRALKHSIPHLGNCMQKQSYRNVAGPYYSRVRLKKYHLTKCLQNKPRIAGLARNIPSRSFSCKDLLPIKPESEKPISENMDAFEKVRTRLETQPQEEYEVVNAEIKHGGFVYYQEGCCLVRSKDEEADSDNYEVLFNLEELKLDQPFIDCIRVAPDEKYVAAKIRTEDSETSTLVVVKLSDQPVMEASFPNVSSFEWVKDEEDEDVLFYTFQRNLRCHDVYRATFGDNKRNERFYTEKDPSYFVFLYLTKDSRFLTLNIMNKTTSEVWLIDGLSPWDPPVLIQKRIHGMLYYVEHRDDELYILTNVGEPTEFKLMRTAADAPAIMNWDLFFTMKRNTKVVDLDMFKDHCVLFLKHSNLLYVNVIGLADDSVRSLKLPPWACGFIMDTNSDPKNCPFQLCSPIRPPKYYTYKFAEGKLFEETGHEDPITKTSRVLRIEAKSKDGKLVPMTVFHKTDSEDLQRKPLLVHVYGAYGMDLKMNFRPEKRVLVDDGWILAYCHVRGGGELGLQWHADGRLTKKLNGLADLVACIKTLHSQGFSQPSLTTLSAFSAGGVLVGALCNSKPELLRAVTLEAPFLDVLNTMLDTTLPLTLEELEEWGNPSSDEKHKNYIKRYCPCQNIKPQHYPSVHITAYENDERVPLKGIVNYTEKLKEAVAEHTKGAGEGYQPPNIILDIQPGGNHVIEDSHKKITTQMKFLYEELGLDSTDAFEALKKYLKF", "test": "mouse PREPL enzyme inhibition by screening hits – biochemical, gel-based competitive ABPP, fluorescence, HTS hits, PREPL inhibitor project (AID 624481)", "conditions": "purified mouse PREPL, at 20 µM, stronger effect = higher value"}
{"smiles": "C[N+](C)(CCCCCC[N+](C)(C)CCCN1C(=O)c2cccc3cccc(c23)C1=O)CCCN1C(=O)c2cccc3cccc(c23)C1=O", "inhibition": "-29% (inactive)"}
{"smiles": "c1ccc(N2CCN(c3nc(NCc4ccco4)c4ccccc4n3)CC2)cc1", "inhibition": "94% (active)"}
{"smiles": "O=C1NC(Cc2c[nH]c3ccccc23)C(=O)N1Cc1ccc(CN2C(=O)NC(Cc3c[nH]c4ccccc34)C2=O)cc1", "note": "(stereo unspecified)", "inhibition": "28% (inactive)"}
{"smiles": "CN1CCN(CCCN2c3ccccc3Sc3ccc(Cl)cc32)CC1", "inhibition": "-90% (inactive)"}
{"smiles": "CCCCN1C(=N)N([C@@H](CN2CCC[C@H]2CN2C(N)=NC[C@@H]2Cc2ccccc2)C(C)C)C[C@H]1Cc1ccccc1", "inhibition": "-44% (inactive)"}
{"smiles": "CC(C)[C@H](CN1CCC[C@H]1CN1C(N)=NC[C@H]1C(C)C)N1C[C@@H](Cc2ccccc2)N(CCCC2CCCC2)C1=N", "inhibition": "92% (active)"}
{"smiles": "COc1cc(NC(=O)CN2CCN(c3ccccc3F)CC2)c(C)cc1[N+](=O)[O-]", "inhibition": "-92% (inactive)"}
{"smiles": "c1ccc(-c2nc(N3CCCCCC3)c3ccccc3n2)nc1", "inhibition": "-104% (inactive)"}
{"smiles": "Clc1cccc(-c2ccc(C3Nc4cccc5cccc(c45)N3)o2)c1", "inhibition": "100% (active)"}
{"smiles": "CCCCCNC(=O)c1ccc2c(=O)[nH]c3c(C(=O)NCC4CCCO4)sc(=S)n3c2c1", "note": "(stereo unspecified)", "inhibition": "-19% (inactive)"}
{"smiles": "Oc1ccc(Nc2nc(N3CCCC3)c3ccccc3n2)cc1", "inhibition": "-60% (inactive)"}
{"smiles": "Cc1cccc(C2CC(c3ccc(Cl)cc3)Nc3nc(N)nn32)c1", "note": "(stereo unspecified)", "inhibition": "-60% (inactive)"}
{"smiles": "COc1ccc(C)cc1Nc1n[n+](-c2ccccc2)c(-c2ccc(N(C)C)cc2)s1", "inhibition": "-72% (inactive)"}
{"smiles": "CN(C)CCN1C(=O)C(O)=C(C(=O)c2cc3ccccc3o2)C1c1ccc(N(C)C)cc1", "note": "(stereo unspecified)", "inhibition": "-47% (inactive)"}
{"smiles": "C#CCOCCOCCOCCNc1nc(N2CCN(C(=O)C(Cc3ccc(O)cc3)n3cc(C(N)CC(C)C)nn3)CC2)nc(N2CCN(C(=O)C(Cc3cc4ccccc4[nH]3)n3cc(C(N)Cc4ccc(O)cc4)nn3)CC2)n1", "note": "(stereo unspecified)", "inhibition": "-100% (inactive)"}
{"smiles": "CNCCC(Oc1ccc(C(F)(F)F)cc1)c1ccccc1", "note": "(stereo unspecified)", "inhibition": "-58% (inactive)"}
{"smiles": "CN(C)c1ccc(NC(=O)c2cccc(C(=O)Nc3ccc(N(C)C)cc3)n2)cc1", "inhibition": "-170% (inactive)"}
{"smiles": "COc1cccc(C2=CC(c3ccc(N(C)C)cc3)n3nnnc3N2)c1", "note": "(stereo unspecified)", "inhibition": "-95% (inactive)"}
{"smiles": "C[n+]1c(-c2ccccc2)sc(S)c1-c1ccccc1", "inhibition": "-31% (inactive)"}
{"smiles": "Cc1ccc(OCC(=O)Nc2ccc(N3CCN(C(=O)c4ccco4)CC3)cc2)c(C)c1", "inhibition": "-7% (inactive)"}
{"smiles": "Cc1ccc(C2=CC(c3ccc(N(C)C)cc3)n3nnnc3N2)cc1", "note": "(stereo unspecified)", "inhibition": "-77% (inactive)"}
{"smiles": "c1cncc(CNc2ccc3c(c2)OCO3)c1", "inhibition": "-50% (inactive)"}
{"smiles": "Cc1ccc2nc(-c3ccccn3)c(NC3CCCC3)n2c1", "inhibition": "-23% (inactive)"}
{"smiles": "COc1ccc2cc1Oc1ccc(cc1)C[C@H]1c3cc(c(OC)cc3CCN1C)Oc1c(OC)c(OC)cc3c1[C@H](C2)N(C)CC3", "inhibition": "-30% (inactive)"}
{"smiles": "CCN1C(=O)CC(c2ccccc2)N(C2CCCC2)c2nc(Nc3ccc(C(=O)NC4CCN(C)CC4)cc3OC)ncc21", "note": "(stereo unspecified)", "inhibition": "-25% (inactive)"}
{"smiles": "CN1CCN(c2ccc(NC(=O)COc3ccc(Cl)cc3Cl)cc2)CC1", "inhibition": "-13% (inactive)"}
